Reference: PubChem BioAssay (Tox21)
Results filed as inconclusive are left out. Active and inactive are the calls of the source. Unless noted, calls follow the shape of the dose curve; as a rule, active = well fitted curve in the direction sought with a large enough effect in the repeat runs; inconclusive = weak or mixed curves; inactive = no such curve, though single readings can be large; an effect the other way counts as inactive or inconclusive.

How the values were obtained:
[1] = molecular target: Estrogen receptor beta (Homo sapiens) (UniProt Q92731); assay: qHTS assay to identify small molecule antagonists of the estrogen receptor beta (ER-beta) signaling pathway (AID 1259378; active = well fitted inhibition curve with a large enough effect in the signal ratio in the repeat runs, not every such curve was filed as active; the % refers to the signal ratio)
Sequence of Estrogen receptor beta (Homo sapiens) (Q92731 whole entry, looked up): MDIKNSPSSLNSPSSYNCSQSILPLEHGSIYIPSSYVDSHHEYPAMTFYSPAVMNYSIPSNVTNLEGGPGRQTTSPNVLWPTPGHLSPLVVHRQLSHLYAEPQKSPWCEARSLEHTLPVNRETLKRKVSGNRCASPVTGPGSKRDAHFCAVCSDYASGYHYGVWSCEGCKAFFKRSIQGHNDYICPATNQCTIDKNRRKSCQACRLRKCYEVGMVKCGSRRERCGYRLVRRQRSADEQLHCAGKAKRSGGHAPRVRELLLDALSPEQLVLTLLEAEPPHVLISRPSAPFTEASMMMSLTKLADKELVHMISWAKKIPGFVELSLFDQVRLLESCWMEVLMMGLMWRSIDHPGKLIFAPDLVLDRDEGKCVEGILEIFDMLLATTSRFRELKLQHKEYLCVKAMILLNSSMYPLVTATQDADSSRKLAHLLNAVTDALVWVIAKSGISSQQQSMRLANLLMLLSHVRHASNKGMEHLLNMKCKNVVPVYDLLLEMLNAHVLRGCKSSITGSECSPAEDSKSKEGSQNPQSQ
Procedure, shortened: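 ER-beta-UAS-bla HEK293T cells in 2% charcoal-stripped FBS medium treated with compound plus 1nM final 17-beta-estradiol for 16 hr at 37C. Beta-lactamase reporter read by FRET substrate fluorescence after 2 hours at room temperature.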

[2] = qHTS assay to identify small molecule agonists of the androgen receptor (AR) signaling pathway in the presence of an antagonist - cell viability counter screen (AID 1259379); also: nearly all actives have a fitted effect of over 25% in size; also: potency is read from the fitted curve at half-maximal effect
Procedure, shortened: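 Cells: MDA-kb2 (MMTV-luc, AR and GR elements), 3,000/well, 5 hr settle. Added: nilutamide 3.0uM final, then compounds (15 conc.). Incubation: 16 hr, 37C, no CO2. Read-out: CellTiter-Fluor, 1 hr, fluorescence.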

[3] = qHTS assay to identify small molecule agonists of the estrogen receptor beta (ER-beta) signaling pathway - cell viability counter screen (AID 1259380); also: nearly all actives have a fitted effect of over 30% in size
Procedure, shortened: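 HEK293T ER-beta-UAS-bla; 2% CS-FBS; 6 hr pre-plate, 16 hr cpd at 37C/5% CO2; LiveBLAzer read first, then CellTiter-Glo 30 min RT, luminescence.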

[4] = qHTS assay to identify small molecule antagonists of the estrogen receptor beta (ER-beta) signaling pathway - cell viability counter screen (AID 1259382); also: series mostly up to about 92 µM; nearly all actives have a fitted effect of over 55% in size
Procedure, shortened: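 Cells: ER-beta-UAS-bla HEK293T, 2,000/well, 2% CS-FBS, 6 hr settle. Cpd + E2 (1nM final), 16 hr, 37C/5% CO2. Bla FRET substrate 2 hr RT, then CellTiter-Glo 30 min RT, luminescence.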

[5] = molecular target: Estrogen receptor (Homo sapiens) (UniProt P03372); assay: qHTS assay to identify small molecule agonists of the estrogen receptor alpha (ER-alpha) signaling pathway in the presence of an antagonist (AID 1259383; calls by dose curve; also: top concentration of the series differs between compounds; nearly all actives have a fitted effect of over 15% in size)
Sequence of Estrogen receptor (Homo sapiens) (P03372 whole entry, looked up): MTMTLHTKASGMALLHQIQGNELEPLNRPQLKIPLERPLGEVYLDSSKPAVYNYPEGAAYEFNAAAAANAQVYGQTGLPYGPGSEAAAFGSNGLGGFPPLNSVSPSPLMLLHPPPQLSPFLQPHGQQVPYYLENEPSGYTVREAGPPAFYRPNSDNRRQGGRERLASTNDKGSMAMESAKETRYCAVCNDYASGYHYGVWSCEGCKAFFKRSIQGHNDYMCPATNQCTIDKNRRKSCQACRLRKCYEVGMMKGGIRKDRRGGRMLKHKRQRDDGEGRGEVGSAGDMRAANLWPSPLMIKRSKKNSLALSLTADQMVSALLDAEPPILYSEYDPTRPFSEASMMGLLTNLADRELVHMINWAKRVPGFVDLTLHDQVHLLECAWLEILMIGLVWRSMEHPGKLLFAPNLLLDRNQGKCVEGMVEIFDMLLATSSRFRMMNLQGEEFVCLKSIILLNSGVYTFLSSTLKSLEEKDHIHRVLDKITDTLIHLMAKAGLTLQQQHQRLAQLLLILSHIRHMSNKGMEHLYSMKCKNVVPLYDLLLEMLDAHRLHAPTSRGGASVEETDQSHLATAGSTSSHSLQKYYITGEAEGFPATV
Procedure, shortened: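 VM7Luc4E2, endog. ER-alpha + 4×ERE-luc; charcoal-stripped FBS, phenol red-free, 5 d; 24hr plating; +10.0nM ICI-182,780 (final); cpds 15 conc, 22hr, 37C/5% CO2; ONE-Glo luminescence.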

[6] = qHTS assay to identify small molecule agonists or antagonists of the thyroid stimulating hormone receptor (TSHR) signaling pathway - wild type cell line counter screen (AID 1259384; calls by dose curve)
Procedure, shortened: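 Wild-type Hek293 cells, 800/well, 18 h at 37C, then compound with Ro20-1724 for 30 min RT. cAMP by HTRF (cAMP-d2/anti-cAMP cryptate), 1 h RT, fluorescence read. 15 concentrations, triplicates.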

[7] = molecular target: Thyrotropin receptor (Homo sapiens) (UniProt P16473); assay: qHTS assay to identify small molecule antagonists of the thyroid stimulating hormone receptor (TSHR) signaling pathway (AID 1259385; calls by dose curve; also: nearly all actives have a fitted effect of over 20% in size)
Sequence of Thyrotropin receptor (Homo sapiens) (P16473 whole entry, looked up): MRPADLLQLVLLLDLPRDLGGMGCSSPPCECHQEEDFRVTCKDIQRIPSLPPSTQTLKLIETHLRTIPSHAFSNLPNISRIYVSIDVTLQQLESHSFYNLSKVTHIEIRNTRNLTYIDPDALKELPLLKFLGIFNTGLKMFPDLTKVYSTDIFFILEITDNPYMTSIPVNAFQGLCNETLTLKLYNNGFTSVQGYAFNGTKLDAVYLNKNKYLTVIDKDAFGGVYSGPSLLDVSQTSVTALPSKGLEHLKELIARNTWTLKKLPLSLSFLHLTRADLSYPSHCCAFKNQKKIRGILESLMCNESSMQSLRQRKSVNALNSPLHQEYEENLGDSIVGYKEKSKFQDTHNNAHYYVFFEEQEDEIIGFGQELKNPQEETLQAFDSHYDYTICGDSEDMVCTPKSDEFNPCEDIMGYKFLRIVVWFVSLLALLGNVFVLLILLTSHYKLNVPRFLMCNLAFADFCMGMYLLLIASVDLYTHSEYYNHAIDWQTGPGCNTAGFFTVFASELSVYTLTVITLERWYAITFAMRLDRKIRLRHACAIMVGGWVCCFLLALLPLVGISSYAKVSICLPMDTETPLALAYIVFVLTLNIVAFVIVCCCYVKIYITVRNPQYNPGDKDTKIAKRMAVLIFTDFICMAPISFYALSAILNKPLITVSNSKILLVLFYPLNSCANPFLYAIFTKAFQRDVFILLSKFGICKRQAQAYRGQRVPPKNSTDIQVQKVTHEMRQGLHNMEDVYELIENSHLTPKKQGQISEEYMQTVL
Procedure, shortened: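 TSHR-HEK293 cells (800/well) plated 18 h, then compounds with Ro20-1724 and TSH at 1.5 ng/mL final, 30 min at room temperature. cAMP quantified by HTRF (cAMP-d2/anti-cAMP-cryptate, 1 h); 15 concentrations in triplicate.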

[8] = qHTS assay to identify small molecule agonists of the estrogen receptor alpha (ER-alpha) signaling pathway in the presence of an antagonist - cell viability counter screen (AID 1259386);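 also: cells exposed to compounds for 22 h at 37 °C before the viability read; nearly all actives have a fitted effect of over 30% in size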; also: potency is read from the fitted curve at half-maximal effect
Procedure, shortened: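 VM7Luc4E2, stripped-serum pre-culture 5 d; 24hr plating; +ICI-182,780 10.0nM final; cpds 15 conc, 22hr, 37C/5% CO2; CellTiter-Fluor added at 21hr, fluorescence 1hr later.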

[9] = molecular target: Progesterone receptor (Homo sapiens) (UniProt P06401); assay: qHTS assay to identify small molecule agonists of the progesterone receptor (PR) signaling pathway (AID 1346784; calls by dose curve; also: nearly all actives have a fitted effect of over 30% in size)
Sequence of Progesterone receptor (Homo sapiens) (P06401 whole entry, looked up): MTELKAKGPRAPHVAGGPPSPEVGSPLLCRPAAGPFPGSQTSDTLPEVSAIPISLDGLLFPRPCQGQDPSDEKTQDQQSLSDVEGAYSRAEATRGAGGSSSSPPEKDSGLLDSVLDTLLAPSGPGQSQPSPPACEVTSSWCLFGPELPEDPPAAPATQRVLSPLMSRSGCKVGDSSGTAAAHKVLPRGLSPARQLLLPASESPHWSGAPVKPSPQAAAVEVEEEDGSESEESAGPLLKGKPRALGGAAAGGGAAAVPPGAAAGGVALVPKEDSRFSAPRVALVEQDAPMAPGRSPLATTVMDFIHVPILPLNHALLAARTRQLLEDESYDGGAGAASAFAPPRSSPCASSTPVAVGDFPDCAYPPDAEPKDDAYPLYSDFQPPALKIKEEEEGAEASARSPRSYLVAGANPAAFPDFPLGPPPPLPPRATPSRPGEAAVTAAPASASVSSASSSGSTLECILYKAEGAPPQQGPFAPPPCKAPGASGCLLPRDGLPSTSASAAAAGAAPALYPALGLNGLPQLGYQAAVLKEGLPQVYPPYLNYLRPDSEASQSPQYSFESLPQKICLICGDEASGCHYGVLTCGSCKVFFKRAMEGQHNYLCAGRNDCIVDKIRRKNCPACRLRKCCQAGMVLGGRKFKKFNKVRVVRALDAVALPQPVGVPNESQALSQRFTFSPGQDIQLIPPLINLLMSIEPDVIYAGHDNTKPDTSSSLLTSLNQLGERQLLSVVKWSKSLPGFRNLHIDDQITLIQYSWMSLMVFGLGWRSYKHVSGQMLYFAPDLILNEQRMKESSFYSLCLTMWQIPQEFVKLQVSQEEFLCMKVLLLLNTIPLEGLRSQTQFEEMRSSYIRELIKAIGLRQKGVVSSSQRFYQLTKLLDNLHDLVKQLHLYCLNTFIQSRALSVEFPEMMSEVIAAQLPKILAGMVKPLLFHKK
Procedure, shortened: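 HEK 293T PR-UAS-bla reporter cells, 2% charcoal-stripped FBS; 6 hr settle at 37C/5% CO2, compound (DMSO) 16 hr, LiveBLAzer B/G FRET substrate 2 hr RT, fluorescence intensity read.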

Measured: Potency

O=C(CO)[C@@H](O)[C@H](O)[C@H](O)CO
inactive: [1] | [2] | [3] | [4] | [5] | [6] | [7] | [8] | [9]

CCC(C(=O)NC(=O)NC(C)=O)c1ccccc1 (stereo unspecified)
inactive: [1] | [2] | [3] | [4] | [5] | [6] | [7] | [8] | [9]

C=COC(=O)C(C)(CC)CCC(C)C (stereo unspecified)
inactive: [1] | [2] | [3] | [4] | [5] | [8] | [9]

CCOC(=O)OC(C)OC1=C(C(=O)Nc2ccccn2)N(C)S(=O)(=O)c2ccccc21 (stereo unspecified)
inactive: [1] | [2] | [3] | [4] | [5] | [6] | [7] | [8] | [9]

CC(C)c1ccc2ncccc2c1
inactive: [1] | [2] | [3] | [4] | [5] | [8] | [9]

CN(C)CCCN(C)CCCN(C)C
inactive: [1] | [2] | [3] | [4] | [5] | [6] | [7] | [8] | [9]

CN1C(C)(C)CC(O)CC1(C)C
inactive: [1] | [2] | [3] | [4] | [5] | [6] | [7] | [8] | [9]

CC(C)(N)C#N
inactive: [1] | [2] | [3] | [4] | [5] | [6] | [7] | [9]

CC(C)(CCC(=O)O)C(=O)O
inactive: [1] | [2] | [3] | [4] | [5] | [8] | [9]

C=CC(C)(CCC=C(C)C)OC(=O)CC (stereo unspecified)
inactive: [1] | [2] | [3] | [4] | [5] | [6] | [7] | [8] | [9]

CCNS(=O)(=O)c1ccc(C)cc1
inactive: [1] | [2] | [3] | [4] | [5] | [8]

Clc1cc(Cl)cc(Cl)c1
inactive: [1] | [2] | [3] | [4] | [5] | [6] | [7] | [8] | [9]

O=[N+]([O-])c1ccc(/C=N\O)o1
inactive: [1] | [2] | [3] | [4] | [5] | [6] | [7] | [8] | [9]

CCCCN(CCC(=O)OCC)C(C)=O
inactive: [1] | [2] | [3] | [4] | [5] | [6] | [7] | [8] | [9]

CC(CO)(CO)[N+](=O)[O-]
inactive: [1] | [2] | [3] | [4] | [5] | [6] | [7] | [8] | [9]

CC(N)C12CC3CC(CC(C3)C1)C2 (stereo unspecified)
inactive: [1] | [2] | [3] | [4] | [5] | [6] | [7] | [8] | [9]

CC1=NN(c2cc(S(=O)(=O)O)ccc2Cl)C(=O)C1N=Nc1ccccc1 (stereo unspecified)
active: [2] 27.3 µM | [8] 27.3 µM
inactive: [1] | [3] | [4] | [5] | [6] | [7] | [9]

OCCCCCO
inactive: [1] | [2] | [3] | [4] | [5] | [6] | [7] | [8] | [9]

CN1CCC(=C2c3ccccc3CCc3cccnc32)CC1
inactive: [1] | [2] | [3] | [4] | [5] | [6] | [7] | [9]

CCOC(=O)c1ccccc1
inactive: [1] | [2] | [3] | [4] | [5] | [8] | [9]

COc1cc(-c2ccc(=O)[nH]n2)ccc1OC(F)F
inactive: [1] | [2] | [3] | [4] | [5] | [6] | [7] | [8] | [9]

CC(=O)c1ccccc1[N+](=O)[O-]
inactive: [1] | [2] | [3] | [4] | [5] | [6] | [7] | [8] | [9]

CCOC(=O)COC(=O)c1ccccc1C(=O)OCC
inactive: [1] | [2] | [3] | [4] | [5] | [6] | [7] | [8] | [9]

CC1OC1C1CCC2(C)OC2C1 (stereo unspecified)
inactive: [1] | [2] | [3] | [4] | [5] | [6] | [7] | [8] | [9]

CC(CC=O)CC(C)(C)C (stereo unspecified)
inactive: [1] | [2] | [3] | [4] | [5] | [6] | [7] | [8] | [9]

c1ccc(Cc2ccccc2)cc1
inactive: [1] | [2] | [3] | [4] | [5] | [8] | [9]

C=CCCCCCCCCC(=O)OCC
inactive: [1] | [2] | [3] | [4] | [5] | [6] | [7] | [8] | [9]

C=CCCC(=O)O
inactive: [1] | [2] | [3] | [4] | [5] | [6] | [7] | [8] | [9]

CC(=O)c1ccc2ccccc2c1
inactive: [1] | [2] | [3] | [4] | [5] | [6] | [7] | [8] | [9]

COCCOCC(OC)OC
inactive: [1] | [2] | [3] | [4] | [5] | [6] | [7] | [8] | [9]

CN(C)[C@@H]1C(=O)C(C(=O)NCN2CCCC2)=C(O)[C@@]2(O)C(=O)C3=C(O)c4c(O)cccc4[C@@](C)(O)C3C[C@@H]12 (stereo partly specified)
inactive: [1] | [2] | [3] | [4] | [6] | [7] | [8] | [9]

CCCCOCCOC(=O)CCCCCCCCC(=O)OCCOCCCC
inactive: [1] | [2] | [3] | [4] | [6] | [7] | [8] | [9]

CCCCc1nc(Cl)c(CO)n1Cc1ccc(-c2ccccc2-c2nn[nH]n2)cc1
inactive: [1] | [2] | [3] | [4] | [8]

c1ccc2sc(SN3CCOCC3)nc2c1
inactive: [1] | [2] | [3] | [4] | [6] | [7] | [8]

CCOc1ccccc1OCC
inactive: [1] | [2] | [3] | [4] | [6] | [7] | [8] | [9]
